High-throughput results (PubChem BioAssay)
The list is not random: actives were taken first. Their share in the collection is about 3.5%.
RE007 growth inh = qHTS Assay for Inhibitors of the HIV-1 protein Vpr; S. pombe RE007 Vpr strain, BacTiter-Glo ATP luminescence, 24 h; Potency, µM (highest dose often 92.2 µM), actives largely listed as inhibitors; hit rate 0.21% among 360,000; AID 651644, 2012; active = well fitted falling curve with a large enough effect; inconclusive = small, poorly fitted or top-dose-only effect; inactive = no such curve, though single readings can be large or run the other way; also: nearly all actives have a fitted effect of over 50% in size
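Fission yeast RE007 carrying one integrated HIV-1 vpr copy, seeded at OD 0.01 in PMG+AL medium with 23 nL pinned compound. Grown 24 h at 30 degrees; viability read by BacTiter-Glo luminescence after 5 min.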
Giardia FBPA inh = qHTS Assay for Inhibitors of Fructose-1,6-bisphosphate Aldolase from Giardia Lamblia; A8B2U2; purified Giardia FBPA; Potency, µM (top dose mostly 59.6 µM), hits mostly inhibitors; hit rate 0.71% among 290,000; AID 2451, 2010; also: nearly all actives have a fitted effect of over 55% in size
Target sequence (A8B2U2 whole entry, looked up): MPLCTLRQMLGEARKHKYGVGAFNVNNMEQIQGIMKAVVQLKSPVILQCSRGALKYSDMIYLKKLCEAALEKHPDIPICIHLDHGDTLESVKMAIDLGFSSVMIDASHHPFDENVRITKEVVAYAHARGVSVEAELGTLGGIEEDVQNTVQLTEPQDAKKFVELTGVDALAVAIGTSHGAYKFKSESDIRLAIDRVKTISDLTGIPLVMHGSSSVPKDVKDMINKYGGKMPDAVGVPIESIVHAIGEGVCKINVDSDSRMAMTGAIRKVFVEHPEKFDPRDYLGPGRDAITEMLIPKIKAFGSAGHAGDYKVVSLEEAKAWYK
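40 nM FBPA preincubated 10 min at RT with compound (up to 57.5 uM final), then substrate plus GAPDH/TPI/NAD/arsenate coupling and diaphorase/resazurin added. Fluorescence read after 20 min at RT, 525/598 nm.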
LmPK inh = qHTS Assay for Inhibitors of Leishmania Mexicana Pyruvate Kinase (LmPK). Q27686. purified LmPK, Kinase-Glo ATP luminescence, 1 h. Potency, µM (top dose mostly 57.5 µM), actives largely listed as inhibitors. hit rate 0.37% among 290,000. AID 1721, 2009
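qHTS format; LmPK 0.1 nM; substrates PEP 0.5 mM and ADP 0.1 mM. One-hour room-temperature incubation, then coupled luciferase luminescence; 0.5 nM enzyme wells mark activation.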
NS1 function inh = qHTS Assay for Inhibitors of Influenza NS1 Protein Function | Potency, µM (top dose mostly 46.1 µM) | hit rate 0.4% among 270,000; calls by dose curve; also: actives are rising curves; nearly all actives have a fitted effect of over 50% in size
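Read-out: OD600 growth recovery of NS1-expressing budding yeast. Cells grown overnight at 30C in -URA glucose medium, washed, resuspended and diluted 1:100 in 2% galactose assay medium, pH 6.0. Same strain lacking NS1 served as positive control.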
TbPYK inhibitor = qHTS of Trypanosoma Brucei Inhibitors; Potency, µM (series often up to 76.8 µM), actives largely listed as inhibitors; AID 624173, 2012; hit rate 0.12% among 410,000; TbPYK enzyme, Kinase-Glo Plus ATP luminescence, 45 min; also: nearly all actives have a fitted effect of over 50% in size
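T. brucei PYK with substrate was exposed to pin-transferred compounds across a concentration series, then started with 130 uM ADP (final). After 45 min at room temperature, Kinase-Glo Plus luminescence was read, normalized and curve-fitted.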
Sm TGR block = qHTS Assay for the Inhibitors of Schistosoma Mansoni Peroxiredoxins | Schistosoma mansoni thioredoxin glutathione reductase (TGR), Q962Y6 | purified TGR, DTNB reduction, TNB absorbance 405 nm | Potency, µM (highest dose often 114 µM), most hits filed as inhibitors | hit rate 3% among 360,000; also: nearly all actives have a fitted effect of over 60% in size
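Kinetic colorimetric format: TGR-catalysed, NADPH-driven DTNB reduction monitored via TNB absorbance. Enzyme dispensed at 20 nM; compound exposure 15 min at room temperature before reaction start.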
Each line names hits and unclear results; the compound was inactive in the other large screens. Unless noted, calls follow the shape of the dose curve; as a rule, active = well fitted curve in the direction sought with a large enough effect; inconclusive = small, poorly fitted or top-dose-only effect, or another doubt; inactive = no such curve, though single readings can be large; an effect the other way counts as inactive or inconclusive.

CCOc1ccccc1NC(=O)Cn1c(=O)n(Cc2ccc(OC)cc2)c(=O)c2oc3ccccc3c21	none (no result: RE007 growth inh, Giardia FBPA inh, LmPK inh, NS1 function inh)
O=C(c1ccc(S(=O)(=O)Cc2ccccc2Cl)c([N+](=O)[O-])c1)N1CCN(c2ccccn2)CC1	Sm TGR block 7.9µM (no result: NS1 function inh)
Cc1cc(C)cc(NC(=O)NCCc2c(C)nn(C)c2C)c1	none (no result: RE007 growth inh, Giardia FBPA inh, LmPK inh, NS1 function inh)
O=c1c(S(=O)(=O)c2ccc(Cl)cc2)cn(Cc2ccc(F)cc2)c2ccc(F)cc12	none (no result: RE007 growth inh, Giardia FBPA inh, LmPK inh, NS1 function inh)
CCC1(C)N=C(c2ccc3c(c2)OCO3)CC(c2ccccc2O)N1 (stereo not drawn)	LmPK inh 10µM, Sm TGR block inconclusive
COc1ccccc1N1CCN(Cc2cc(Br)c(O)c3ncccc23)CC1	Giardia FBPA inh inconclusive, Sm TGR block 3.16µM
CN(C)CCCN(C(=O)CCS(=O)(=O)c1ccccc1)c1nc2cc3c(cc2s1)OCO3	Sm TGR block 4µM (no result: Giardia FBPA inh)
COc1ccc(NC(=O)CSc2nc3c(cc2C#N)CN(C)CC3)cc1	Sm TGR block 79.4µM
COc1ccc(/C=C\c2onc(C)c2S(=O)(=O)N2CCC(C(=O)Nc3ccc(F)cc3F)CC2)cc1	none (no result: RE007 growth inh, Giardia FBPA inh, LmPK inh, NS1 function inh)
COc1ccccc1CCNC(=O)C(=O)NCC(c1ccco1)S(=O)(=O)c1ccc(F)cc1 (stereo not drawn)	Sm TGR block 18µM (no result: RE007 growth inh, Giardia FBPA inh, LmPK inh, NS1 function inh)
COc1ccccc1NC(=O)C1=C(C)NC(SCC(=O)Nc2ccc(C(=O)O)cc2)=C(C#N)C1c1cccs1 (stereo not drawn)	Sm TGR block 44.7µM
O=C(CN1Cc2ccccc2C1=O)Nc1cc(F)ccc1F	none (no result: RE007 growth inh, Giardia FBPA inh, LmPK inh, NS1 function inh)
Cc1ccccc1NS(=O)(=O)c1cc(C(=O)NCCSC2CCCCC2)ccc1C	RE007 growth inh 11.2µM, NS1 function inh inconclusive
CN1CCc2nc(SCC(=O)Nc3ccc(F)cc3)c(C#N)cc2C1	NS1 function inh inconclusive, Sm TGR block 28.2µM (no result: RE007 growth inh, TbPYK inhibitor)
CC(=O)Oc1cccc(N2C(=O)C3C4C=CC(C4)C3C2=O)c1 (stereo not drawn)	none
O=C(CSc1nnc(-c2ccco2)o1)c1ccc[nH]1	Sm TGR block 28.2µM (no result: NS1 function inh)
O=C(c1ccc(S(=O)(=O)Cc2cc(F)ccc2F)c([N+](=O)[O-])c1)N1CCCCC1	Sm TGR block 8.9µM
COCCCNC(=O)COC(=O)c1ccc(-c2nc3ccccc3s2)s1	none (no result: NS1 function inh)
Cc1cccn2c(=O)c(C(=O)NCCc3ccc(S(N)(=O)=O)cc3)c(O)nc12	none (no result: RE007 growth inh, Giardia FBPA inh, LmPK inh, NS1 function inh)
COc1ccc(CNC(=O)c2ccc3nc(-c4ccc(F)cc4)c(-c4ccc(F)cc4)nc3c2)cc1	none (no result: RE007 growth inh, Giardia FBPA inh, LmPK inh, NS1 function inh)
COc1ccccc1[As](=O)(O)CC(O)COc1ccc(Cl)cc1Cl (stereo not drawn)	Sm TGR block 40µM (no result: RE007 growth inh, TbPYK inhibitor)
COc1cccc(CNC(=O)c2cccc(-n3c(C)nc4cccnc43)c2C)c1	none (no result: RE007 growth inh, Giardia FBPA inh, LmPK inh, NS1 function inh)
COC(=O)C1(C(=O)OC)C/C=C\C/C=C\c2ccccc2[C@@H]1C[N+](=O)[O-]	none (no result: RE007 growth inh, LmPK inh, NS1 function inh, TbPYK inhibitor, Sm TGR block)
O=C(Nc1nccs1)c1cc2c(s1)CCCCC2	RE007 growth inh 31.6µM, LmPK inh 14.1µM
COc1ccc(Cl)c2sc(N(CCN(C)C)C(=O)CCS(=O)(=O)c3ccc(C)cc3)nc12	none (no result: Giardia FBPA inh, LmPK inh, NS1 function inh)
CCCN(C(=O)CCl)C1=CCCCC1	Sm TGR block 11.2µM (no result: NS1 function inh)
Cc1ccc2sc(N(CCCN(C)C)C(=O)CCS(=O)(=O)c3ccccc3)nc2c1C	Sm TGR block 7.1µM
COc1ccc(OC)c2sc(N(CCCN(C)C)C(=O)CCS(=O)(=O)c3ccccc3)nc12	Sm TGR block 3.2µM (no result: Giardia FBPA inh, LmPK inh, NS1 function inh)
CC(=O)Oc1cccc(N2C(=O)C3C4C=CC(CC4)C3C2=O)c1 (stereo not drawn)	Sm TGR block 44.7µM
